Screens from PubChem.
This excerpt belongs to a sample that is enriched for hits.
Pf Dd2 growth: Plasmodium falciparum Dd2 growth inhibition | P. falciparum Dd2 growth, SYBR Green, 72 h | Potency, µM (series often up to 28.9 µM), inactives show top-dose activity, negative = inhibition, usual class: inhibitors | actives 4.3% (n = 120,000); active = well fitted inhibition curve with a large enough effect;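 note: plate controls were DMSO vehicle for no effect and reference drug for full effect; nearly all actives have a fitted effect of over 65% in size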
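Readout: SYBR Green fluorescence, 485 nm excitation, 535 nm emission, after ~16 h lysis at 37C. Before that, Dd2-infected red cells (2.5% hematocrit) grew 72 h with compound, 29 uM top final concentration.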
Numbers without * were called inactive; i = inactive; [ ] = another dose, or the depositor's remark. Potency is the fitted concentration of half-maximal effect.

SMILES | Pf Dd2 growth
CC(C)(C)c1ccc(CN(Cc2ccco2)c2cnc(S(C)(=O)=O)nc2C(=O)Nc2ccc(F)cc2)cc1 | 7.9µM*
CN(C)C[C@@H]1CN(C2CCOCC2)C[C@H]1N | 53%
CCC1CN(Cc2cn(-c3ccccc3C)nc2-c2ccc(OC)c(F)c2)CCO1 (stereo not drawn) | 11µM*
COc1ccc(CNC(=O)CSc2n[nH]c(-c3ccc(OC)cc3)n2)cc1 | i
CC1=C(C(=O)Nc2ccc(C)cc2C)C(c2cccs2)n2nc(SCc3cccc(C)c3)nc2N1 (stereo not drawn) | -7%
COc1cc(C2C(C(=O)OCC(C)C)=C(C)N=C3SCCC(=O)N32)ccc1OCc1ccccc1 (stereo not drawn) | -1%
O=C(c1ccccc1F)N1CCC(n2cc(-c3nc(C4CC4)no3)nn2)C1 (stereo not drawn) | -7%
Oc1ccccc1CN1CCNc2cnc(Nc3ccccc3)cc2C1 | i
CN(C(=O)CC(c1cccc(O)c1)c1cccc(Cl)c1)C1CCOCC1 (stereo not drawn) | -9%
O=c1c2sc3ccccc3c2n(Cc2cccc(C(F)(F)F)c2)c(=O)n1Cc1ccc(F)cc1 | 11µM*
CCCCc1nn(CC(=O)N2CCC(n3nc(C)cc3C)C2)c(=O)n1CC (stereo not drawn) | 0%
CN1CC2(CCN(Cc3ccccc3)CC2)CC1C(=O)N1CCOCC1 (stereo not drawn) | -30%
CCN1C(=O)CCN(C(=O)Nc2ccccc2F)CC12CCOCC2 | -1%
COc1ccc(C(=O)c2cn(Cc3cccc(C)c3)c3cc4c(cc3c2=O)OCCO4)cc1OC | 7.9µM*
COc1ccc(Nc2cc3c(cn2)CN(Cc2ccncc2)CCN3)cn1 | -6%[44.1 µM]
Cc1nnc(-c2cc(-c3ccccc3Oc3ccccc3)ccn2)n1C1CCN(C)CC1 | i
CCc1c(C)sc2c1CCN(C(=O)Nc1ccccc1C(=O)OC)C2c1ccc(OC)cc1 (stereo not drawn) | -8%
CCn1cc(-c2ccc(Cl)cc2)cc1C(=O)NCCN1CCOCC1 | -19%
CCN1C(=O)CCC2(C(=O)NCc3ccc(OC)c(OC)c3)CCCC=C12 (stereo not drawn) | 1%
C[S+](=O)([O-])N1CCN([S+](=O)([O-])c2ccc(Cl)nc2)C(=O)C1 | 11%
O=[S+]1([O-])NC2(CCN(Cc3ccoc3)CC2)COc2ccccc21 | -20%
CCOC(=O)c1c(NC(=O)c2ccccc2C)sc2c1CCCC2 | 2%
CN(C)C(=O)N1CCC2(CC1)CN(C(=O)CCc1c[nH]c3ccccc13)Cc1ccccc1O2 | 5µM*
Cc1nc(N2CCN(C(=O)Cc3ccccc3Cl)CC2)cc(C(F)(F)F)n1 | -18%
O=C(NCCc1ccccc1)[C@@H]1C[C@@H](c2ccc(F)cc2)N([S+](=O)([O-])c2ccccc2)C1 | i
SMILES | Pf Dd2 growth
Cc1c(Cl)cccc1NC(=O)NCC1CCOCC1 | 9%
O=C1c2[nH]nc(-c3ccccc3O)c2C(c2cccc(OCc3ccccc3)c2)N1CCCO (stereo not drawn) | 11µM*
CCN(CC)C(=O)[C@@H]1CCC[C@@H](NC(=O)c2cncnc2)CN(C)C(=O)C1 | -16%[44.1 µM]
COc1ccc(C(=O)N2CCOCCNC(=O)[C@H]3CCCC[C@H]32)c(OC)n1 | i
COc1cccc(CC(=O)NCCC2CCN(C(=O)Nc3cc(F)cc(F)c3)CC2)c1 | i
CCOc1cc(=O)n2c(c1C(=O)Nc1cccc(Cl)c1F)CCCC2 | 15%
COc1cc(C2c3c(-c4ccc(C)cc4)n[nH]c3C(=O)N2c2ccc(F)cc2)ccc1O (stereo not drawn) | i
CCOc1ccc(NC(=O)c2cc(S(=O)(=O)NC3CCCCCC3)ccc2F)cc1 | 4µM*
COc1cccc(C(=O)N2CCC(Oc3ccccc3)C2)c1 (stereo not drawn) | -25%
COCCN1CCC(N2CCN(C(=O)C3CC3)CC2)C1=O (stereo not drawn) | 20%
COCCOC1CCOC2(CCN(C(=O)c3ccccc3OC)CC2)C1 (stereo not drawn) | -26%
COCCNC(=O)[C@H]1CN2CCC1C[C@@H]2Cn1cc(C2(O)CCCCC2)nn1 (stereo partly drawn) | -12%[44.1 µM]
Cc1csc(Nc2ccc3ncn(Cc4ccccc4)c(=O)c3n2)n1 | 11µM*
Cn1ccc2c(C(=O)NCc3cccnc3)nc(-c3ccc(CO)cc3)cc21 | -23%[44.1 µM]
CC(=O)NCCC(=O)N1Cc2ccccc2CC2(CCCN2CCc2ccc(C)cc2)C1 (stereo not drawn) | 8.9µM*
COc1ccc(CCNC(=O)c2ccc3c(c2)N(Cc2ccccc2C)C(=O)c2ccccc2S3)cc1OC | i
COc1ccc(-n2nc(C3CCCN(C(=O)Cc4cccc(Cl)c4)C3)[nH]c2=O)cc1 (stereo not drawn) | -23%
CCN1CCN(C(=O)Cn2ncc3c4ccccc4n(Cc4c(C)cc(C)cc4C)c3c2=O)CC1 | 13µM*
O=C(C1CCC(=O)N(C2CCCC2)C1)N1CC(OCc2ccccc2F)C1 (stereo not drawn) | -14%
CO[C@H]1C(=O)N(C(C)C)[C@H]1C1CCN(S(=O)(=O)c2c(C)noc2C)CC1 | 14%
Cc1cccc(OCC(=O)Nc2c(C(=O)N3CCN(c4ccccc4F)CC3)oc3ccccc23)c1 | -20%
O=C(C1CN(c2ccccc2)C(=O)N1)N1CCN(Cc2ccccc2)CC1 (stereo not drawn) | -7%
COCCC(=O)NCC12CCC=C1N(CC1CC1)C(=O)CC2 (stereo not drawn) | 17%
COc1cc(-c2nc(SCC(=O)Nc3ccc(C)cc3)c(-c3ccc(F)cc3)[nH]2)cc(OC)c1OC | i
